{"source": "paper PMC12864922", "about": "“TDP-43 directly inhibits mRNA accumulation in neurites through modulation of mRNA stability”", "binders": {"B1": {"name": "ENSMUSG00000035202.92|Lars2 (ssRNA)", "RNA": "GGGAGUUCUACAGUCCGACGAUCGCUUCGAUAUCCGCAUGCUAUUUUACCCUACUGAUGAUGUGUUGUUGCCAUGGUAAUCCUGCUCAGUACGAGAGGAACCGCAGCUAGCUUGUGUCUCCAGUGUCUUUUACCAUCACAGGCCCUGGCUCUGUGCUACCUCCCUAGAAUACCUGUGGUUCAUCACCUUCAGCUCACACUCCAUUCAGACAAUGCUCACUUAGGCCUACAAGCAAGGGAGAGGCUUAAGCACAAGGUCUUUAAGCUUGAUACUGUGCCUGGUCUCAAUGCCUAGAAAUUCCAACUCUUGCGGUCGCACUAGUGUGGAAUUCUCGGGUGUCAAGG"}, "B2": {"name": "ENSMUSG00000004113.188|Cacna1b (ssRNA)", "RNA": "GGGAGUUCUACAGUCCGACGAUCGCUUCGAUAUCCGCAUGCUAGCAAUGUUCCUGUAUGUUUCUACCCUGCCUGGGAUGUCCCCAAUGACCCUGGCUCCUCUGCUCAACCAAGUGCCUGAUCUCUGGCUCUGAGCAUCGUGGAUGAGGUACGGCCUCAGGAAGCAUCGGGUGGAUUGGGUGGGAGCUGCUCAGAGCAGCACGGGGGCUUGUGUCUUAGGGACAUUGACAGUGUCCAUCAGCAUGUCAGAGAAGCAGCUGUAGUGCCCGUGUUUCUCCCUGAGUCAUGGGUUCUGAAGAAGCCACUCUUGCGGUCGCACUAGUGUGGAAUUCUCGGGUGUCAAGG"}, "B3": {"name": "ENSMUSG00000061578.131|Ksr2 (ssRNA)", "RNA": "GGGAGUUCUACAGUCCGACGAUCGCUUCGAUAUCCGCAUGCUAACCAGUUCACCAUCAUUCAUGGCUUCCCCCAAAGUCCCGAGUCCUGAGAACCGGGGCUGUGGCAAGAGAGUUCUGGUGUGUUCUCUCUGUGGGGCUAGCAAUGCCGGGGUUAAGUUCUCCCUCGGUGAUGGAGACGGUCCUGGGUAUGCAUGAUGGGUUACAUGGGUGUGUGUGUGUGUGUAACUGUUUACAAUGGUCUCCCUGCCUCUCACGGGCUGUGUUCCAGGAGAAUGCACAUAGAGAGGUUCUGUGGUCUCUGCCUCUUGCGGUCGCACUAGUGUGGAAUUCUCGGGUGUCAAGG"}, "B4": {"name": "ENSMUSG00000061578.129|Ksr2 (ssRNA)", "RNA": "GGGAGUUCUACAGUCCGACGAUCGCUUCGAUAUCCGCAUGCUAGGUGUGACCUUUACCAGUUCACCAUCAUUCAUGGCUUCCCCCAAAGUCCCGAGUCCUGAGAACCGGGGCUGUGGCAAGAGAGUUCUGGUGUGUUCUCUCUGUGGGGCUAGCAAUGCCGGGGUUAAGUUCUCCCUCGGUGAUGGAGACGGUCCUGGGUAUGCAUGAUGGGUUACAUGGGUGUGUGUGUGUGUGUAACUGUUUACAAUGGUCUCCCUGCCUCUCACGGGCUGUGUUCCAGGAGAAUGCACAUAGAGAGGUUCCUCUUGCGGUCGCACUAGUGUGGAAUUCUCGGGUGUCAAGG"}, "B5": {"name": "ENSMUSG00000058297.285|Spock2 (ssRNA)", "RNA": "GGGAGUUCUACAGUCCGACGAUCGCUUCGAUAUCCGCAUGCUAUGUGUGUGUGUGAGAGAGAGAGAGAGAGAGAGAGAGAGAGAGAGAGAGAAAGAGAGAGAGAAUGAGAGAGAAUGAGAGAGAGAAUACCCGAGGGCCACCCUGAUGCCCAGGAAGAGUGAGGGCAGCCCCCUGUGUGGUGGAAGAGGCUGGGCAGCUAGCUACUGGGGACCUUGUGCUGAGGCUUCCAGGACAAAGCCCCAGUCUGGCUCUCCCCCAGCCUCUCAGGGGCACUGGCUGGUCACAUCCACUGAGUAUUGAUCCUCUUGCGGUCGCACUAGUGUGGAAUUCUCGGGUGUCAAGG"}, "B6": {"name": "ENSMUSG00000058297.297|Spock2 (ssRNA)", "RNA": "GGGAGUUCUACAGUCCGACGAUCGCUUCGAUAUCCGCAUGCUAUGAGAGAGAGAAUACCCGAGGGCCACCCUGAUGCCCAGGAAGAGUGAGGGCAGCCCCCUGUGUGGUGGAAGAGGCUGGGCAGCUAGCUACUGGGGACCUUGUGCUGAGGCUUCCAGGACAAAGCCCCAGUCUGGCUCUCCCCCAGCCUCUCAGGGGCACUGGCUGGUCACAUCCACUGAGUAUUGAUCGGUUGGACUUUAGGGAAGAGCCUCCUCCUUCCCAUUCCUUUCUGCCACCCUGGAAUGGCCACCUUAAUCGUCCUCUUGCGGUCGCACUAGUGUGGAAUUCUCGGGUGUCAAGG"}, "B7": {"name": "ENSMUSG00000058297.286|Spock2 (ssRNA)", "RNA": "GGGAGUUCUACAGUCCGACGAUCGCUUCGAUAUCCGCAUGCUAUGUGUGAGAGAGAGAGAGAGAGAGAGAGAGAGAGAGAGAGAGAAAGAGAGAGAGAAUGAGAGAGAAUGAGAGAGAGAAUACCCGAGGGCCACCCUGAUGCCCAGGAAGAGUGAGGGCAGCCCCCUGUGUGGUGGAAGAGGCUGGGCAGCUAGCUACUGGGGACCUUGUGCUGAGGCUUCCAGGACAAAGCCCCAGUCUGGCUCUCCCCCAGCCUCUCAGGGGCACUGGCUGGUCACAUCCACUGAGUAUUGAUCGGUUGGCUCUUGCGGUCGCACUAGUGUGGAAUUCUCGGGUGUCAAGG"}, "B8": {"name": "ENSMUSG00000058297.291|Spock2 (ssRNA)", "RNA": "GGGAGUUCUACAGUCCGACGAUCGCUUCGAUAUCCGCAUGCUAAGAGAGAGAGAGAAAGAGAGAGAGAAUGAGAGAGAAUGAGAGAGAGAAUACCCGAGGGCCACCCUGAUGCCCAGGAAGAGUGAGGGCAGCCCCCUGUGUGGUGGAAGAGGCUGGGCAGCUAGCUACUGGGGACCUUGUGCUGAGGCUUCCAGGACAAAGCCCCAGUCUGGCUCUCCCCCAGCCUCUCAGGGGCACUGGCUGGUCACAUCCACUGAGUAUUGAUCGGUUGGACUUUAGGGAAGAGCCUCCUCCUUCCCAUUCUCUUGCGGUCGCACUAGUGUGGAAUUCUCGGGUGUCAAGG"}, "B9": {"name": "ENSMUSG00000058297.298|Spock2 (ssRNA)", "RNA": "GGGAGUUCUACAGUCCGACGAUCGCUUCGAUAUCCGCAUGCUAAGAGAAUACCCGAGGGCCACCCUGAUGCCCAGGAAGAGUGAGGGCAGCCCCCUGUGUGGUGGAAGAGGCUGGGCAGCUAGCUACUGGGGACCUUGUGCUGAGGCUUCCAGGACAAAGCCCCAGUCUGGCUCUCCCCCAGCCUCUCAGGGGCACUGGCUGGUCACAUCCACUGAGUAUUGAUCGGUUGGACUUUAGGGAAGAGCCUCCUCCUUCCCAUUCCUUUCUGCCACCCUGGAAUGGCCACCUUAAUCGUCAUCUCCCUCUUGCGGUCGCACUAGUGUGGAAUUCUCGGGUGUCAAGG"}, "B10": {"name": "ENSMUSG00000061578.130|Ksr2 (ssRNA)", "RNA": "GGGAGUUCUACAGUCCGACGAUCGCUUCGAUAUCCGCAUGCUAACCUUUACCAGUUCACCAUCAUUCAUGGCUUCCCCCAAAGUCCCGAGUCCUGAGAACCGGGGCUGUGGCAAGAGAGUUCUGGUGUGUUCUCUCUGUGGGGCUAGCAAUGCCGGGGUUAAGUUCUCCCUCGGUGAUGGAGACGGUCCUGGGUAUGCAUGAUGGGUUACAUGGGUGUGUGUGUGUGUGUAACUGUUUACAAUGGUCUCCCUGCCUCUCACGGGCUGUGUUCCAGGAGAAUGCACAUAGAGAGGUUCUGUGGUCUCUUGCGGUCGCACUAGUGUGGAAUUCUCGGGUGUCAAGG"}, "B11": {"name": "ENSMUSG00000058297.288|Spock2 (ssRNA)", "RNA": "GGGAGUUCUACAGUCCGACGAUCGCUUCGAUAUCCGCAUGCUAAGAGAGAGAGAGAGAGAGAGAGAGAGAGAGAAAGAGAGAGAGAAUGAGAGAGAAUGAGAGAGAGAAUACCCGAGGGCCACCCUGAUGCCCAGGAAGAGUGAGGGCAGCCCCCUGUGUGGUGGAAGAGGCUGGGCAGCUAGCUACUGGGGACCUUGUGCUGAGGCUUCCAGGACAAAGCCCCAGUCUGGCUCUCCCCCAGCCUCUCAGGGGCACUGGCUGGUCACAUCCACUGAGUAUUGAUCGGUUGGACUUUAGGGAAGCUCUUGCGGUCGCACUAGUGUGGAAUUCUCGGGUGUCAAGG"}}, "note": "In all, about 9,900 sequences were measured (“r (bound/input frequency ratio)”: median about 0.7, highest 2% from about 6.5 on). The entries come from a sample that favours the highest values as a whole.", "data": [{"target": "TDP-43 (Homo sapiens, UniProt Q13148 1-414)", "sequence (Q13148 whole entry)": "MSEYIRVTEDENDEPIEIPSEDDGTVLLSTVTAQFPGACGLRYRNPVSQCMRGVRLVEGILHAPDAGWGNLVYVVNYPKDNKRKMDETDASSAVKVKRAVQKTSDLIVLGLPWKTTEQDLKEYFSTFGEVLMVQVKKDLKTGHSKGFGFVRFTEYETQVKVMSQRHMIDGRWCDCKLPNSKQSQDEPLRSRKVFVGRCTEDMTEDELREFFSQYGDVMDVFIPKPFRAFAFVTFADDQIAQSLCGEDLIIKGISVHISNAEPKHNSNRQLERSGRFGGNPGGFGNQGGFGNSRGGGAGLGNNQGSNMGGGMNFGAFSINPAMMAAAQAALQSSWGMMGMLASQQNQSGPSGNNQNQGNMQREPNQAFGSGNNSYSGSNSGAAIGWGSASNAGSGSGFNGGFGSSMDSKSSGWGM", "experiment": "RNA Bind-n-Seq with designed 260-mer pool; 25 mM Tris-HCl, 150 mM KCl, 3 mM MgCl2, BSA (printed 500 mg/mL), 20 units/mL SUPERase IN; pH not stated; 500 nM RNA pool, 1 h, 4 C; TDP-43 5, 50, 500 nM; high values mean tight binding", "conditions": "protein: recombinant; tags: SBP (GST cleaved off with PreScission; pGEX-GST-SBP)", "how_it_was_run": "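An in vitro-transcribed pool of 260-nt 3′ UTR oligos (500 nM) was incubated for 1 h at 4 °C with recombinant SBP-tagged TDP-43 at 5, 50 or 500 nM held on streptavidin beads. The buffer contained 25 mM Tris-HCl, 150 mM KCl, 3 mM MgCl2, BSA and SUPERase IN. Biotin-eluted bound RNA was sequenced, and binding, R, is each oligo's normalized read abundance in the bound sample over that in input.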", "values": [{"binder": "B1", "binding signal": "0.689 R (bound/input frequency ratio)"}, {"binder": "B2", "binding signal": "0.976 R (bound/input frequency ratio)"}, {"binder": "B3", "binding signal": "3.31 R (bound/input frequency ratio)"}, {"binder": "B4", "binding signal": "4.45 R (bound/input frequency ratio)"}, {"binder": "B5", "binding signal": "7.21 R (bound/input frequency ratio)"}, {"binder": "B6", "binding signal": "4.65 R (bound/input frequency ratio)"}, {"binder": "B7", "binding signal": "6.3 R (bound/input frequency ratio)"}, {"binder": "B8", "binding signal": "8.35 R (bound/input frequency ratio)"}, {"binder": "B9", "binding signal": "3.7 R (bound/input frequency ratio)"}, {"binder": "B10", "binding signal": "6.59 R (bound/input frequency ratio)"}, {"binder": "B11", "binding signal": "7.62 R (bound/input frequency ratio)"}]}]}
